From PubChem BioAssay
Integrin act MD: activates integrin-mediated alleviation for muscular dystrophy | alpha7betagal myoblasts, beta-gal FDG fluorescence, 48 h | Potency, µM (titrated, usually from 38.3 µM), without a hit: at the highest dose activation, actives largely listed as activators | 0.064% of 350,000 active | AID 624291;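 further: 100% = response of the positive control SU9516; nearly all actives have a fitted effect of over 60% in size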
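Alpha7betagal+/- myoblasts (passage 13) were plated 16-24 hr, then exposed to compounds (1:260 dilution of DMSO stock) for 48 hours at 37C. After MPER lysis, β-galactosidase reporter activity was read as FDG fluorescence (ex 480/em 540) after 30 minutes.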
GLP1R ag: activates the human GLP-1 receptor | AID 624172 | 0.007% of 380,000 active | P43220 | HEK293 GLP-1R CRE-luciferase, luminescence, 4-6 h; cells express a hypersensitive GLP-1R form | Potency, µM (highest dose often 45.6 µM), for the others: top-dose activation, usual class: activators; further: % of control where 0% means no effect
Target sequence (P43220 whole entry, looked up): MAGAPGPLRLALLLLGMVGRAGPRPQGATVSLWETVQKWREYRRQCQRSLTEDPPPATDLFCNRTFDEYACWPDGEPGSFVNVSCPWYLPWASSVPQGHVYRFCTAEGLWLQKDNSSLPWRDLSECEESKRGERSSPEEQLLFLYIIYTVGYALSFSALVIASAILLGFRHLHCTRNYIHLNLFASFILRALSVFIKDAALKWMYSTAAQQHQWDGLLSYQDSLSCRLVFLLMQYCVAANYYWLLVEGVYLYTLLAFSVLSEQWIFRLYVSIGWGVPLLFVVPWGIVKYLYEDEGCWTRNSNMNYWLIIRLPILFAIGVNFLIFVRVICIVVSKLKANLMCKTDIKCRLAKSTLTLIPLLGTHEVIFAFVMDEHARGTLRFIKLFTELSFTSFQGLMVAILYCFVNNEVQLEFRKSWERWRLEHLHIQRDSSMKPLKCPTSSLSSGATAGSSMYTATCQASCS
BRCA1 expr act: BRCA1 expression activation; Potency, µM (highest dose often 46.1 µM), for inactives: top-dose activation, actives largely listed as activators; MCF7-BRCA1-FFLuc reporter, luminescence, 48 h; response scale: scaled: vehicle 0%, 10 µM genistein 100%; 1.1% of 380,000 active; further: nearly all actives have a fitted effect of over 80% in size
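Luminescence from a BRCA1-driven firefly luciferase in MCF7 cells was the read-out, taken 15 min after substrate addition following 48 h compound exposure at 37 °C. Data were normalized to a 10 microM genistein control and DMSO vehicle.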
GLP-1R inv ag: inverse agonists of human GLP-1 receptor | HEK293 GLP-1R CRE-luciferase, luminescence, 24 h; GLP-1R form is constitutively active | AID 624417 | 1.6% of 410,000 active | Potency, µM (series often up to 38.3 µM), inactives show at the top dose activity change, negative = inhibition, usual class: inhibitors; further: on the % scale 0 is the no-effect control and ±100 the full control effect; nearly all actives have a fitted effect of over 55% in size
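Inverse agonism was detected as reduced cAMP-driven luciferase luminescence after 24 h compound treatment. The cells were HEK293 clones expressing constitutively active human GLP-1R with the reporter. Reporter-only and GPR119 cell lines served as counterscreen controls.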
GLP1R cytotox: cytotoxic in the GLP-1 receptor inverse agonist counter-screen | 0.13% of 410,000 active | AID 624418 | Potency, µM (highest dose often 38.3 µM), inactives show at the top dose activity change, negative = inhibition, hits mostly inhibitors | HEK293 cAMP-luciferase reporter cells, luminescence, 24 h;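 further: loss of luciferase light is scored as toxicity; on the % scale 0 is the no-effect control and ±100 the full control effect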
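A 23 nL compound transfer followed 12 hours of cell culture at 37 deg C; exposure then lasted 24 hr. Luciferase assay detection reagent was dispensed and plates read for luminescence after a 12 min room-temperature wait.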
* hit, by the source's call; ? = inconclusive; / = no result shown. The list is not random: actives were taken first. Their share in the collection is about 2.7%. The call rests on the fitted dose curve; in most records, active means well fitted curve in the direction sought with a large enough effect; inconclusive means small, poorly fitted or top-dose-only effect, or another doubt; inactive means no such curve, though single readings can be large; an effect the other way counts as inactive or inconclusive. Potency means the concentration at half of the fitted maximal effect.

SMILES	Integrin act MD	GLP1R ag	BRCA1 expr act	GLP-1R inv ag	GLP1R cytotox
CCc1cc(C(=O)Nc2cc(S(=O)(=O)N(CC)CC)ccc2N2CCOCC2)sc1C	-24.2%	5.4%	-58.5%	7.94µM*	-1.6%
CC1CCc2sc(C(=O)NCc3ccccn3)cc2C1 (configuration not stated)	0.7%	-0.1%	11.2µM*	0.2%	14.7%
Nc1ccc(NC(=O)NC2CCCCC2)cc1[N+](=O)[O-]	15.3%	2.8%	3.98µM*	-15.1%	-19.7%
Cc1ccc(-n2ncc3c(Nc4cccc(C)c4C)ncnc32)cc1	/	/	/	-25.0%	3.5%
Cc1cc(C)n(CCc2nc3c4ccccc4nc(N4CCN(c5cccc(C)c5C)CC4)n3n2)n1	/	/	0.0%	6.0%	-8.8%
O=C(C[N+]1(CCO)CCOCC1)c1ccc(F)c2ccccc12	/	/	-47.0%	/	/
CN(Cc1ccccc1)C(=O)CN1C(=O)CSc2ccc(S(=O)(=O)N3CCOCC3)cc21	/	/	/	-1.6%	-3.9%
c1ccc(C(c2nnnn2Cc2ccco2)N2CCN(c3nc4ccccc4s3)CC2)cc1 (configuration not stated)	-24.6%	-5.7%	-59.9%	7.94µM*	-12.2%
COCC(C)NC(=O)c1noc2c1CCc1cc(OC)ccc1-2 (configuration not stated)	39.8%	2.9%	?	0.0%	3.3%
CCOC(=O)c1c(S(=O)(=O)NCC(=O)N2CCN(c3cccc(Cl)c3)CC2)c(C)n(C)c1C	/	/	/	8.2%	27.1%
CCc1ccc(CNC(=O)c2cnc3sc(N4CCCCCC4)nn3c2=O)cc1	/	/	/	11.5%	2.9%
O=C(Nc1ccc([N+](=O)[O-])cc1)C(=O)Nc1cccc(C(=O)O)c1	-14.6%	-14.8%	?	1.12µM*	-15.2%
CCN(CC)S(=O)(=O)c1cccc(C(=O)Nc2ccccc2C(=O)Nc2ccc(OC)cc2)c1	/	/	/	?	-10.6%
Cc1ccc(S(=O)(=O)N2CCCCC2)cc1NC(=O)Cn1ncc(Cl)c(Cl)c1=O	-73.1%	-13.7%	-110.8%	10µM*	?
O=C(c1ccc(F)cc1)c1cnc(Nc2ccccc2)s1	0.0%	4.5%	2µM*	14.9%	10.1%
Cc1cc(/C=C2\SC(=S)N(C)C2=O)c(C)n1-c1ccc(O)cc1	-6.1%	-5.3%	-79.8%	1.41µM*	9.2%
NC(=O)CC(NC(=O)c1ccc(Br)cc1)c1ccc(N2CCCCCC2)c([N+](=O)[O-])c1 (configuration not stated)	-23.8%	16.9%	-47.3%	11.2µM*	-27.3%
OC1CCN(c2cc(-c3ccccc3)nc3cc(-c4ccc(F)cc4)nn23)CC1	22.8%	19.9%	-5.7%	?	-1.0%
Cc1ccc2[nH]c(CSc3nnc(NC(=O)COc4ccccc4)s3)cc(=O)c2c1	/	/	/	9.9%	0.9%
Cc1cc(/C=C2/C(=O)NN(c3ccccc3)C2=O)c(C)n1-c1cccc(O)c1	-13.3%	-1.1%	19.3%	?	?
Cc1ccc(N(CC(=O)N2CCc3ccccc32)S(=O)(=O)c2cccs2)cc1	-20.9%	0.4%	-12.4%	10µM*	4.3%
O=C(C1CCCCC1)N(Cc1cccnc1)c1nc2c(F)cccc2s1	/	/	/	8.91µM*	-4.3%
Cc1ccccc1CN1CCc2c(OCC(=O)N3CCCc4ccccc43)cccc2C1=O	3.8%	-3.3%	-79.8%	10µM*	-16.2%
Clc1ccc(OCc2noc(-c3ccsc3)n2)c(Cl)c1	-6.1%	25.5%	3.55µM*	?	7.9%
CCOc1ccc(NC(=O)CNc2cccc(S(=O)(=O)N3CCCCCC3)c2)cc1OCC	-22.4%	2.8%	-26.9%	10µM*	-21.2%
SMILES	Integrin act MD	GLP1R ag	BRCA1 expr act	GLP-1R inv ag	GLP1R cytotox
c1coc(CNc2nc3ccccc3s2)c1	-1.5%	3.4%	3.16µM*	-1.5%	5.3%
CCOC(=O)c1c(C)c(-c2ccccc2)n(CC(=O)NCCc2ccc(C)cc2)c1C	/	-0.8%	4.7%	8.6%	0.2%
CCOC(=O)c1ccc(NC(=O)N(CC)CC)cc1	9.2%	-2.7%	2.51µM*	0.0%	-9.9%
CCN(CC)S(=O)(=O)c1cccc(C(=O)Nc2sc3c(c2C#N)CCC(C)C3)c1 (configuration not stated)	/	-2.3%	12.9%	4.1%	-5.9%
COc1ccc(S(=O)(=O)N(CC(=O)Nc2cccc(C)c2)c2ccc(C)cc2)cc1OC	/	4.5%	-37.9%	4.2%	9.8%
Cc1cc(Nc2ccc(C)c(C)c2)c2ccccc2n1	-35.1%	3.2%	-1.7%	?	?
COc1ccccc1C(=O)O/N=C1/CCCc2c1ccc(OC)c2[N+](=O)[O-]	-0.5%	6.9%	-10.9%	3.4%	4.2%
CC(C)(c1ccccc1)c1ccc(OCCN2CCOCC2)cc1	4.9%	1.5%	-5.4%	?	8.8%
CC1CCN(CCCCOc2ccc(C(C)(C)C)cc2)CC1	-68.0%	-4.5%	-37.2%	?	-24.0%
CCOC(=O)c1cc2c(ccn2C)n1CC(=O)N(Cc1ccccc1)c1ccc(F)cc1	1.8%	-1.4%	-7.6%	?	11.0%
CSc1ccc(CC(=O)N2CCC(n3nccc3NC(=O)C3CC3)CC2)cc1	1.0%	13.6%	2.82µM*	0.8%	1.3%
CC(C)(C)C1COc2ccccc2N1C(=O)c1ccccc1Cl (configuration not stated)	-13.8%	2.4%	-7.2%	8.91µM*	-10.2%
Cc1ccc(NC(=O)Cn2c(=O)n(-c3ccc(C)cc3)c(=O)c3c2cnn3C)cc1	/	/	/	14.0%	-6.6%
COc1cccc(CNC(C)(C)CO)c1OCc1ccc(Cl)cc1	-6.0%	5.9%	10.9%	11.2µM*	-3.7%
Cc1c(NS(=O)(=O)c2ccc(Br)cc2)c(=O)n(-c2ccccc2)n1C	-5.6%	2.2%	0.0%	11.6%	3.7%
O=C(COCc1cc(-c2ccco2)on1)Nc1cccc(O)c1	/	/	/	13.4%	-7.1%
CCC(=O)NC(=S)Nc1cccc(Cl)c1N1CCCC1	-5.0%	9.1%	-3.6%	5.62µM*	?
COc1ccc2noc3c2c1C(=O)c1ccccc1-3	-49.9%	12.2%	-15.4%	?	?
CCCCN1CC(COCc2ccccc2)Oc2ccccc2S1(=O)=O (configuration not stated)	-14.2%	8.4%	0.8%	11.2µM*	15.0%
O=C(NCC1CC1)NC(=O)c1c(F)cccc1Cl	7.6%	27.2%	41.3%	-4.4%	-6.0%
COc1ccc(CNC(=O)C(c2ccc(C)o2)N(Cc2cccs2)C(=O)Cc2cccs2)cc1 (configuration not stated)	1.9%	-6.2%	-39.2%	8.91µM*	?
CCOC(=O)c1ccc2nc3c(cc2c1)CCS3	19.7%	1.8%	10µM*	3.2%	-0.9%
COc1ccc(N2CCCC2)c(NC(=O)c2ccc([N+](=O)[O-])o2)c1	7.94µM*	13.9%	-68.8%	61.1%	-1.1%
CC(C)Cc1cc(C(=O)Nc2ccc3c(c2)OCO3)no1	-23.0%	-1.6%	?	3.98µM*	19.7%
